In PubChem BioAssay (NCATS):
Records with an inconclusive call do not appear. Activity calls are given as the source filed them. Unless noted, calls come from the whole dose curve; as a rule, active = well fitted curve in the direction sought with a large enough effect; inconclusive = small, poorly fitted or top-dose-only effect, or another doubt; inactive = no such curve, though single readings can be large; an effect the other way counts as inactive or inconclusive.

Legend:
[1] = Confirmatory qHTS for VERO E6 Cytotoxicity Assay: Counterscreen for SARS-CoV-2 CPE Assay (AID 1508605; calls by dose curve)
[2] = qHTS profiling of the MIPE4 collection as inhibitors of Plasmodium falciparum (3D7) proliferation (AID 743344; call rule not given here); details: P. falciparum 3D7 in erythrocytes, SYBR Green DNA fluorescence, 72 h; at 28.5 µM (top of the series) unless noted
Method in brief: (§1)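 Parasite DNA was quantified by SYBR Green I fluorescence (ex 485, em 535 nm) after overnight lysis in saponin/Triton buffer at room temperature. Cultures at 0.3% parasitemia and 2.5% hematocrit were first exposed to compound for 72 h at 37 C; signals were normalised to artemisinin (0.29 uM) and vehicle wells.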

[3] = qHTS profiling of the MIPE4 collection as inhibitors of Plasmodium falciparum (DD2) proliferation (AID 743345; call rule not given here); details: P. falciparum Dd2 in erythrocytes, SYBR Green DNA, 72 h; at 28.5 µM (top of the series) unless noted
Method in brief: as §1

[4] = qHTS profiling of the MIPE4 collection as inhibitors of Plasmodium falciparum (DD2) proliferation (Rep 2) (AID 743346; call rule not given here); details: P. falciparum Dd2 in erythrocytes, SYBR Green DNA, 72 h; at 28.5 µM (top of the series) unless noted
Method in brief: as §1

[5] = S16 Schwann cell PMP22 intronic element firefly luciferase assay (AID 624032)
Method in brief: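 Rat S16 Schwann cells stably carrying a PMP22 intronic element-driven Fluc reporter were seeded overnight, then exposed to compounds for 24 h at 37 °C. Luminescence was normalized to PTC124 (positive control) and DMSO (0% activity).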

[6] = S16 Schwann cell PMP22 intronic element beta-lactamase assay (AID 624044; calls by dose curve)
Method in brief: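 Beta-lactamase reporter under a PMP22 intronic regulatory element in stable S16 rat Schwann cells; 24 h compound exposure. 460 nm blue signal normalized between DMSO (0%) and potassium clavulanate, with 535 nm FRET tracking viability; curves classed by r2 and response.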

[7] = molecular target: Rap guanine nucleotide exchange factor 3 (Homo sapiens) (UniProt O95398); assay: Confirmatory qHTS for antagonist of cAMP-regulated guanine nucleotide exchange factor 3 (EPAC1) (AID 1645880)
Method in brief: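 Released BODIPY-GDP fluoresces less than Rap1-bound BODIPY-GDP; the signal is followed at 480/540 nm at 5-min intervals over 30 min, after 5 min at room temperature. Reactions contain 100 nM EPAC1, 250 nM RAP1B-BODIPY-GDP and 50 uM GDP; results are normalized to ATA and DMSO.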

[8] = molecular target: Rap guanine nucleotide exchange factor 3 (Homo sapiens) (UniProt O95398); assay: Confirmatory qHTS for agonist of cAMP-regulated guanine nucleotide exchange factor 3 (EPAC1) (AID 1645881)
[9] = molecular target: Rap guanine nucleotide exchange factor 4 (Homo sapiens) (UniProt Q8WZA2); assay: Confirmatory qHTS for agonist of cAMP-regulated guanine nucleotide exchange factor 4 (EPAC2) (AID 1645884)
[10] = OV-KATE Cancer Cell Toxicity qHTS against the NCATS CANVASS Library (AID 1347345)
Method in brief: (§2)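 Toxicity is measured over 72 h of compound exposure at 37 degrees C under 5% CO2. Each well holds 1000 cells, pre-incubated for 4 hours before dosing across an 11-point range. CellTiter-Glo luminescence gives viability.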

[11] = U-118MG Cancer Cell Toxicity qHTS against the NCATS CANVASS Library (AID 1347351)
Method in brief: as §2

[12] = HEK-293 Cancer Cell Toxicity qHTS against the NCATS CANVASS Library (AID 1347355)
Method in brief: (§3)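 Using an ATP-based luminescent reagent after three days of treatment, toxicity is scored across an eleven-concentration range in wells holding 1000 cells each.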

[13] = tested on: NAD(P)H diaphorase (Clostridium kluyveri); assay: Diaphorse counterscreen qHTS: Assay Interference Panel against the NCATS CANVASS Library (AID 1347362)
Method in brief: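 Clostridium kluyveri diaphorase in PBS with 0.01% Tween-20 was preincubated 15 min at room temperature in the dark with compounds (11-point series). Resorufin fluorescence (ex 525/20, em 598/25) was read 5 min after adding resazurin/NADH.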

[14] = SDT Cancer Cell Toxicity qHTS against the NCATS CANVASS Library (AID 1347365)
Method in brief: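 Canine SDT glioma cell toxicity was scored by ATP-dependent luminescence after a 72 hr incubation with an 11-point compound series.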

[15] = G06 Cancer Cell Toxicity qHTS against the NCATS CANVASS Library (AID 1347368)
Method in brief: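 Quantitative HTS in G06 cells (dog glioma): 72 hr treatment, 11 concentrations, then ATP-based luminescent viability readout; bortezomib 0.1 nM–4.6 uM final as reference.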

[16] = qHTS for Inflammasome Signaling Inhibitors: IL-1-beta AlphaLISA screen against the NCATS CANVASS Library (AID 1347379)
Method in brief: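 THP-1, 1 hr compound pre-incubation, then LPS 250 ng/mL + ATP 1.25 mM (final); 16 hr total with compound; IL-1B AlphaLISA, ex 680/em 615 nm; 11-point qHTS, up to 57.5 uM final.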

[17] = Vero-766 cells viability qHTS against the NCATS CANVASS Library: Counterscreen for Zika virus inhibition assay (AID 1347394)
Method in brief: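 This cytotoxicity counterscreen uses African green monkey Vero 766 cells in the absence of Zika virus. Compounds are incubated with cells for 72 h, and ATP-based luminescence reports viability.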

[18] = qHTS Assay for Identification of Small Molecule Agonists for Hypoxia Response Element Signaling Pathway (AID 914; active = well fitted activation curve with a large enough effect in the signal ratio, with a control signal flat, not every such curve was filed as active; the % refers to the signal ratio); details: ME-180 HRE-bla reporter, beta-lactamase ratio, CoCl2, 17 h; activation: stronger effect = higher value
Method in brief: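 Read-out: CCF4 FRET ratio of 460nm to 530nm emission (excitation 405nm) after 2.5 hours at room temperature, taken from HRE-bla ME-180 cells that had been exposed to compound and EC50 CoCl2 for 17 hours.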

[19] = COV-362 Cancer Cell Toxicity qHTS against the NCATS CANVASS Library (AID 1347352)
Method in brief: as §3

[20] = qHTS for inhibitors of Wild type Zika virus screened against the NCATS CANVASS Library (AID 1347396)
Method in brief: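 Protection against wild-type Zika cytopathic effect is measured in African green monkey Vero 766 cells exposed to an 11-point compound series. Surviving cells are quantified by CellTiter Glo luminescence after 72 h.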

Chain of Rap guanine nucleotide exchange factor 3 (Homo sapiens) (O95398 whole entry, looked up): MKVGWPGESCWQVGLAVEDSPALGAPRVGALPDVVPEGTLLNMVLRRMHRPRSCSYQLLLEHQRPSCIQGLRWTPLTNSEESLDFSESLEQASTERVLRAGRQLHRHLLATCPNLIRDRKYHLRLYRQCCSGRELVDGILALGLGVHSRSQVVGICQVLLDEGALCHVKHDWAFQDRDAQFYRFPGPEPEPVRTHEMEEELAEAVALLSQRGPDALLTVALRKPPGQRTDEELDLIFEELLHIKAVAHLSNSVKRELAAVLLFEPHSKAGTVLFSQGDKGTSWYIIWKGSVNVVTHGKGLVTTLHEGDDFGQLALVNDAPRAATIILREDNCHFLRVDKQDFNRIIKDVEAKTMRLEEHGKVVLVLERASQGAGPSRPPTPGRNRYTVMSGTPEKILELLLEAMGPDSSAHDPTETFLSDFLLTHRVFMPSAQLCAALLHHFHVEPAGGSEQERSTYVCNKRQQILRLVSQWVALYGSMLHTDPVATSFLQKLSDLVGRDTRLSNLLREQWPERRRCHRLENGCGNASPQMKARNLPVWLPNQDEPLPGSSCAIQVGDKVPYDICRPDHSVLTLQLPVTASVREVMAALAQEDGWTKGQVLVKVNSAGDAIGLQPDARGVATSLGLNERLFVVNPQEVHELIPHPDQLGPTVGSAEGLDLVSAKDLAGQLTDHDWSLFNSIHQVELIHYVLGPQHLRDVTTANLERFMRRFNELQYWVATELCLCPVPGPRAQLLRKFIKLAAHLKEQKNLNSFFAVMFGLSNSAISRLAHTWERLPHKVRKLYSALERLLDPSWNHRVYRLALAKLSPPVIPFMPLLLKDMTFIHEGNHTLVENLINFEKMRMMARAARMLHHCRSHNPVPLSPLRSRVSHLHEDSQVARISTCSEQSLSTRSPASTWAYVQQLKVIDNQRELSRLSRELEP
Chain of Rap guanine nucleotide exchange factor 4 (Homo sapiens) (Q8WZA2 whole entry, looked up): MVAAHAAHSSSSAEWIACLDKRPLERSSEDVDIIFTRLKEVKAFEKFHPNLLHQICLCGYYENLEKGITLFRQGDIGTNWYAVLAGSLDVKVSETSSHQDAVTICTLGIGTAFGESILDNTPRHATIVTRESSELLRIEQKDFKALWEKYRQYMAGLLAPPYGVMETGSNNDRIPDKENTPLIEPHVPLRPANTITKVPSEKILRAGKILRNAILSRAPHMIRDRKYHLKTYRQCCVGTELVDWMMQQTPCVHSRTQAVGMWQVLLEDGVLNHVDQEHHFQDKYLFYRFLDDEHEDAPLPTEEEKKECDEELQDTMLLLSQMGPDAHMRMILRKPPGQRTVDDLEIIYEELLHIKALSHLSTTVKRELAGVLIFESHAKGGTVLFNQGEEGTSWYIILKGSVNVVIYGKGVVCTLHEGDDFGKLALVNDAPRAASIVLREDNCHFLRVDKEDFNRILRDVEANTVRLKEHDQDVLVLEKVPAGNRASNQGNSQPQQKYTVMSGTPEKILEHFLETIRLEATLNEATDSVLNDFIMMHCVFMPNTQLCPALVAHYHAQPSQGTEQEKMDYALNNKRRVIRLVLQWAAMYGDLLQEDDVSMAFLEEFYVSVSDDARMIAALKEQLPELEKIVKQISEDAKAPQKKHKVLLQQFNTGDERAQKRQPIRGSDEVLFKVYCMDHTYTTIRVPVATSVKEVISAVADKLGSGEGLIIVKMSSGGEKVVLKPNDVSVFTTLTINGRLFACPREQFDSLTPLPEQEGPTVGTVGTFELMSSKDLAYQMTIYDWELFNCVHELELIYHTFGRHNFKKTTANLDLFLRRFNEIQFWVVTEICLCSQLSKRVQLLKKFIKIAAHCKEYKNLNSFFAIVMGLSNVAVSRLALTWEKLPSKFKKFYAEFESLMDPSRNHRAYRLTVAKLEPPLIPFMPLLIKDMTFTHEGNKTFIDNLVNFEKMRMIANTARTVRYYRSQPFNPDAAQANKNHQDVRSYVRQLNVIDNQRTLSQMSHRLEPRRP

## CC1(C)CC(=O)c2c(C(F)(F)F)nn(-c3ccc(C(N)=O)c(NC4CCC(OC(=O)CN)CC4)c3)c2C1 (stereo unspecified)
[1]
  Potency: inactive

## COc1ccc2cc1Oc1ccc(cc1)C[C@H]1c3cc(c(OC)cc3CCN1C)Oc1c(OC)c(OC)cc3c1[C@H](C2)N(C)CC3
[2]
  parasite growth, % of DMSO control: 31.2%
[3]
  parasite growth remaining, % of DMSO control (lower = more inhibition): 72.6%
[4]
  parasite growth, % of control (lower = inhibition): 50.7%

## CO[C@H]1[C@@H](O)CC(OC2[C@@H](O)CC(OC3[C@@H](O)C[C@H](OC4CC[C@@]5(C)C(CCC6C5CC(O)[C@]5(C)[C@H](C7=CC(=O)OC7)CCC65O)C4)O[C@@H]3C)O[C@@H]2C)O[C@@H]1C (stereo partly specified)
[5]
  Potency: inactive
[6]
  Potency: inactive

## CC(C)=CCCC1(C)C=Cc2c(O)c3c(c(CC=C(C)C)c2O1)OC12C(=CC4CC1C(C)(C)OC2(C/C=C(/C)C(=O)O)C4O)C3=O (stereo unspecified)
[7]
  Potency: 28 µM (active)
[8]
  outcome: inactive
[9]
  outcome: inactive

## CCN(CC)CCO[C@H]1CC[C@@]2(C)C(=CC[C@@H]3[C@H]2CC[C@]2(C)C(=O)CC[C@H]32)C1
[5]
  Potency: 9.07 µM (active)
[6]
  Potency: inactive

## C=C1[C@@H](C)[C@H]2[C@H](Cc3ccccc3)NC(=O)[C@]23OC(=O)/C=C/[C@H](O)CCC[C@@H](C)C/C=C/[C@H]3[C@@H]1O
[10]
  Potency: inactive
[11]
  Potency: inactive
[12]
  Potency: 9.35 µM (active)
[13]
  outcome: inactive
[14]
  Potency: 2.64 µM (active)
[15]
  Potency: 2.35 µM (active)
[16]
  Potency: inactive
[17]
  Potency: 13.2 µM (active)

## CP(=O)(O)CCCN
[18]
  activation: 7.54% (inactive)

## COc1ccc2c3c([nH]c2c1)C(C)=NCC3
[18]
  Potency: 10 µM (active)
[10]
  Potency: inactive
[11]
  Potency: inactive
[19]
  Potency: inactive
[13]
  outcome: inactive
[17]
  Potency: inactive
[20]
  Potency: inactive

## COc1ccc2c(c1)[nH]c1c(C)nccc12
[19]
  Potency: 38.6 µM (active)
[12]
  Potency: 7.62 µM (active)
[14]
  Potency: 24.1 µM (active)
[15]
  Potency: 24.1 µM (active)
[16]
  Potency: 31.4 µM (active)
[20]
  Potency: inactive

## CC(C)(O)[C@H]1O[C@@H]2CC[C@]3(C)[C@@]4(C)c5[nH]c6ccccc6c5C[C@@H]4CC[C@]3(O)C2=CC1=O
[7]
  Potency: inactive
[8]
  outcome: inactive
[9]
  outcome: inactive
